Among the data in PubChem BioAssay (NCI) are growth values, retold here.

About 83,000 compounds went through this panel and 20% of them were active in at least one assay; those are over-represented in the sample as a whole.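 Single-dose data. Exposure time 48 hours. Values below 10 considered active.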 Unmarked numbers belong to inactive results. Activity calls are given as the source filed them.

Common to all, as to test: NCI-60 one-dose screen, 48 h (100 = growth as untreated, 0 = no growth, -100 = all killed)
What all share (details): 10 µM unless noted

Experiment [1] relates to T-47D breast.
For experiment [2], the system named is BT-549 breast.
For experiment [3], the system named is MDA-MB-435 melanoma.
The test system of experiment [4] is SW-620 colon.
Experiment [5] has as its system MCF7 breast.
Experiment [6] concerns HCT-116 colon.
The test system of experiment [7] is HCC-2998 colon.
The test system of experiment [8] is KM12 colon.

For the compound `CNC(=O)c1c(NC(=O)c2ccc(C(C)(C)C)cc2)sc2c1CCC(=O)C2`, the growth was -23.5% (active) in experiment [1]; 1.12% (active) in experiment [2]; -9.83% (active) in experiment [3]; -62.3% (active) in experiment [4]; 8.99% (active) in experiment [5]; 0.171% (active) in experiment [6]. The growth in experiment [7] was 23.3%; in experiment [8] it was -7.97% (active).

For `CCOC(=O)c1nnn(-c2ccccc2)c1C1=CN(C)CCC1`, the growth in experiment [1] was 93.3%; in experiment [2], 99.4%; in experiment [3], 105%; in experiment [4] it was 101%; in experiment [5] it was 92.9%; in experiment [6], 87.7%. The growth was 95.9% in experiment [7] and 99.9% in experiment [8].

For the compound `CN(C)CN1CCN(c2ccc3nc(-c4ccc5nc(-c6ccc(C(F)(F)F)cc6)[nH]c5c4)[nH]c3c2)CC1`, the growth in experiment [1] was 61.4%; in experiment [2], 86.2%; in experiment [3] it was 40.9%; in experiment [4], 27%; in experiment [5] it was 9.58% (active); in experiment [6], 23.8%. Moreover, the growth in experiment [7] was 84.7%; in experiment [8], 26.5%.

As to `COc1cc(/C=C/c2nc(Nc3ccc(S(=O)(=O)Nc4cc(C)on4)cc3)c3ccccc3n2)ccc1O`, the growth in experiment [1] was 58.4%; in experiment [2], 107%; in experiment [3], -44.1% (active); in experiment [4], 39.1%; in experiment [5], 30.7%; in experiment [6], 54.6%. For the same compound, the growth in experiment [7] was 81.9%; in experiment [8], 31.8%.

Regarding `Cc1[nH]c(-c2nc3ccccc3[nH]2)c(C)c1C(=O)N1CCc2sccc2C1`, the growth in experiment [1] is 72.9%; in experiment [2] it was 94.1%; in experiment [3], 94.9%; in experiment [4], 89%; in experiment [5], 90.2%; in experiment [6] it was 92.6%. For the same compound, the growth is 110% in experiment [7] and 97.6% in experiment [8].

In the case of `O=C(c1ccccc1)c1ccc(Cl)c([N+](=O)[O-])c1`, the growth in experiment [1] was 71.5%; in experiment [2], 106%; in experiment [3], 89.5%; in experiment [4], 16.8%; in experiment [5] it was 91.3%; in experiment [6], 45.2%. The growth in experiment [7] was 88.4%; in experiment [8], 106%.

Take `C=CCO[C@H]1CO[C@H]2[C@@H]1OC[C@@H]2Oc1ccc(Nc2ccnc(Nc3ccc(O[C@H]4CO[C@H]5[C@@H]4OC[C@@H]5OCC=C)c(Cl)c3)n2)cc1Cl`: the growth was -39.7% (active) in experiment [1]; 32.7% in experiment [2]; -88.4% (active) in experiment [3]; -58.9% (active) in experiment [4]; -71.1% (active) in experiment [5]; -29.7% (active) in experiment [6]. Besides, the growth was -93.3% (active) in experiment [7] and -72.1% (active) in experiment [8].

Take `O=C(CCc1nc(-c2cccc(Cl)c2)no1)Nc1ccccn1`: the growth is 107% in experiment [1]; 95.7% in experiment [2]; 105% in experiment [3]; 103% in experiment [4]; 90.2% in experiment [5]; 99.1% in experiment [6]. In addition, the growth was 97.7% in experiment [7] and 98% in experiment [8].

On to `COc1ccc(/C=C2\COc3ccc(O)cc3C2=O)cc1OC`, for which the growth in experiment [1] was 73%; in experiment [2], 75.7%; in experiment [3] it was 24.4%; in experiment [4] it was 10.6%; in experiment [5] it was 27.3%; in experiment [6], 11.7%. Also, the growth is 121% in experiment [7] and 20.2% in experiment [8].

With `N#Cc1cnn2c(-c3ccc(Cl)cc3)nc(NC3CC3)nc12`, the growth in experiment [1] was 82.4%; in experiment [2] it was 94.2%; in experiment [3] it was 96.8%; in experiment [4], 103%; in experiment [5], 78%; in experiment [6], 93.8%. The growth in experiment [7] was 101%; in experiment [8], 98.2%.

Consider `Nc1nc(I)c2ncn(C3OC(CO)C(O)C3O)c2n1` (stereo not drawn), for which the growth in experiment [1] was 94.9%; in experiment [2], 69.7%; in experiment [3], 91.6%; in experiment [4] it was 114%; in experiment [5], 96.6%; in experiment [6], 110%. Also, the growth is 103% in experiment [7] and 115% in experiment [8].

As to `CN(C)CCOC(=O)Nc1ccc(Cl)cc1`, the growth is 101% in experiment [1]; 82% in experiment [2]; 112% in experiment [3]; 104% in experiment [4]; 94.4% in experiment [5]; 86.8% in experiment [6]. Besides, the growth in experiment [7] was 102%; in experiment [8], 104%.

Turning to `CN(C)c1ccc(C#Cc2c(F)cccc2Cl)cc1`, the growth was 41.8% in experiment [1]; 98.2% in experiment [2]; 99.8% in experiment [3]; 96% in experiment [4]; 39.5% in experiment [5]; 84.8% in experiment [6]. In addition, the values for the growth in experiment [7] and in experiment [8] were 76.2% and 85.4%, respectively.

On to `Cc1nc(Nc2ccc(NC(=S)Nc3ccccc3)cc2)c2ccccc2n1`, for which the growth was 87.6% in experiment [1]; 113% in experiment [2]; 112% in experiment [3]; 106% in experiment [4]; 77.4% in experiment [5]; 101% in experiment [6]. Moreover, the growth in experiment [7] and in experiment [8] was 104% in each case.

As for `CCCCN(Cc1ccc(C(=O)NO)cc1)C(=O)Nc1ccc(OCCCCCCCCCn2cc(CCCCC(=O)N[C@H](C(=O)N3C[C@H](O)C[C@H]3C(=O)NCc3ccc(-c4scnc4C)cc3)C(C)(C)C)nn2)cc1`, the growth in experiment [1] was 32.2%; in experiment [2] it was 42.2%; in experiment [3], 34.8%; in experiment [4] it was 30.7%; in experiment [5], 8.44% (active); in experiment [6], 20.9%. The growth in experiment [7] is 57.2%; in experiment [8], 22.1%.

In the case of `CCOC(=O)N1CCc2c(sc3c2C(=O)N[C@H](c2ccc(OC)cc2)N3)C1`, the growth in experiment [1] was 79%; in experiment [2], 108%; in experiment [3], 98.7%; in experiment [4], 99.6%; in experiment [5], 97.7%; in experiment [6] it was 93.3%. The growth in experiment [7] is 104%; in experiment [8], 102%.
